For part of these data: Entries with a potency or affinity are not part of this list. Active and inactive are the calls of the source.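 The calls were made as follows, unless noted: active = primary screen active and over 50% activation in each of two duplicate runs; inactive = the rest.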
Experiments:
[1] = tested on: TRPC4 beta (transient receptor potential cation channel C4), mouse; experiment: TRPC4 cation channel opening, retest – cell-based, Fluo4 calcium, HEK293 TRPC4beta/mu-opioid, duplicates, 10 µM, confirmation (AID 2426;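 active = fluorescence ratio normalized to control raised more than 50% in primary screen plus both repeat runs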;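 as to activation: percent rise of integrated ratio over buffer wells lacking compound which define 0%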); conditions: Fluo4 calcium fluorescence, at 10 µM; stronger effect = higher value
[2] = tested on: transient receptor potential cation channel C4 beta (TRPC4), mouse; experiment: TRPC4 cation channel opening, second retest – cell-based, second round, Fluo4, HEK293 TRPC4beta/mu-opioid, 1 µM, confirmation (AID 2461); conditions: Fluo4 calcium fluorescence, at 1 µM; stronger effect = higher value;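 as to activation: 0% = wells without test compound as baseline of integrated fluorescence ratio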
[3] = tested on: TRPC4 (transient receptor potential cation channel C4 beta), mouse; experiment: potentiation of DAMGO EC20 TRPC4 response – cell-based, second round, Fluo-4, HEK293 TRPC4beta/mu-opioid, 1 µM, confirmation (AID 2554;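 active = primary screen hit whose fluorescence ratio, in both repeats, exceeds the weak agonist control mean by 3 SD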); conditions: DAMGO EC20, Fluo-4 calcium flux, at 1 µM; stronger effect = higher value
[4] = tested on: TRPC4 beta (transient receptor potential cation channel C4), mouse; experiment: potentiation of DAMGO EC20 TRPC4 response – cell-based, Fluo-4, HEK293 TRPC4beta/mu-opioid, confirmation (AID 2555;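 active = primary screen hit whose calcium fluorescence ratio, in both repeats, exceeds the weak agonist control mean by 3 SD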); conditions: DAMGO EC20, Fluo-4 calcium flux, at 10 µM; stronger effect = higher value
[5] = molecular target: Short transient receptor potential channel 4 (Mus musculus) (UniProt Q9QUQ5); experiment: blockers of DAMGO-evoked TRPC4 calcium flux – cell-based, Fluo4, HEK293 TRPC4beta/mu-opioid, confirmation (AID 2636;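 active = calcium signal cut by more than 3 SD below the full-agonist control yet still positive, in both repeats and the earlier primary screen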); conditions: at 10 µM; stronger effect = higher value
[6] = molecular target: Short transient receptor potential channel 4 (Mus musculus) (UniProt Q9QUQ5); experiment: blockers of DAMGO-evoked TRPC4 calcium flux – cell-based, second round, Fluo4, HEK293 TRPC4beta/mu-opioid, 1 µM, confirmation (AID 2637;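 active = calcium signal ratio cut to more than 3 SD under the fully stimulated control mean yet still positive, in both repeats and the primary screen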); conditions: at 1 µM; stronger effect = higher value
[7] = molecular target: Short transient receptor potential channel 4 (Mus musculus) (UniProt Q9QUQ5); experiment: potentiation of DAMGO-evoked TRPC4 calcium signal – cell-based, HEK293 TRPC4/mu-opioid, Fluo-4 calcium, EC20 DAMGO, dose response (AID 434941;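 active = earlier screen potentiator hit that boosts the TRPC4 ion channel at some dose, with a dose response; inactive = no potentiation, no dose response, or not a prior hit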;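 also: calcium entry triggered by an EC20 dose of DAMGO at the co-expressed mu-opioid receptor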)
[8] = molecular target: Short transient receptor potential channel 4 (Mus musculus) (UniProt Q9QUQ5); experiment: block of DAMGO-driven TRPC4 calcium entry – cell-based, HEK293 TRPC4/mu-opioid, Fluo-4 calcium, dose response (AID 434942;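 active = primary screen inhibitor hit that blocks the TRPC4 channel at some tested dose, yielding a dose curve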)
[9] = molecular target: Short transient receptor potential channel 6 (Mus musculus) (UniProt Q61143); experiment: TRPC6 blockade by TRPC4 inhibitor hits – cell-based, HEK293, membrane potential dye, duplicate, selectivity assay for TRPC4 inhibitor project, confirmation (AID 434948;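 active = active in primary screen and both duplicates, each dropping signal beyond three positive-control SD with fluorescence still positive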); conditions: HEK293 TRPC6, membrane potential dye fluorescence, at 10 µM, stimulated with maximal-effect acetylcholine; stronger effect = higher value
[10] = molecular target: Short transient receptor potential channel 6 (Mus musculus) (UniProt Q61143); experiment: TRPC6 opening by TRPC4 activator hits – cell-based, HEK293, membrane potential dye, duplicate, selectivity assay for TRPC4 activator project, confirmation (AID 434950;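 active = membrane potential signal rise above negative control mean plus 3 SD in both duplicates, also active in the earlier TRPC4 screen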;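 as to activation: 0% = buffer only wells and 100% = acetylcholine maximal-effect wells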); conditions: HEK293 TRPC6, membrane potential fluorescence, at 10 µM; activation: stronger effect = higher value; outcome: activation
[11] = molecular target: Short transient receptor potential channel 6 (Mus musculus) (UniProt Q61143); experiment: positive modulators of mouse TRPC6 channel – HEK293 cells, membrane potential dye, duplicate, selectivity assay for TRPC4 potentiator project, confirmation (AID 434952;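 active = compound raising the membrane signal above positive-control mean plus 3 SD in both repeats, and a primary screen hit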); conditions: HEK293 TRPC6, membrane potential dye fluorescence, at 10 µM, maximal acetylcholine added after compound; stronger effect = higher value
[12] = molecular target: Short transient receptor potential channel 4 (Mus musculus) (UniProt Q9QUQ5); experiment: calcium flux activators in TRPC4/5HT1a cells, counter-screen for TRPC4 activator project, cell-based, second counter screen, HEK293 TRPC4/5HT1a, Fluo-4 (AID 434977;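 active = calcium signal rise above buffer-control mean plus 5 SD in both duplicates, and also a hit in the primary screen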;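 as to activation: plate controls were assay buffer for no effect and maximal serotonin response for full effect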); conditions: Fluo-4 calcium flux, at 10 µM; stronger effect = higher value
[13] = serotonin-gated TRPC4 signal block – cell-based, second counter screen, HEK293 TRPC4/5HT1a, Fluo-4, counter-screen for TRPC4 inhibitor project, confirmation (AID 434978;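 active = primary screen active whose calcium signal fell more than 3 SD beyond the full-serotonin control mean in both duplicate plates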;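 also: serotonin given first at submaximal then at maximal dose after compound preincubation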); conditions: Fluo-4 calcium flux, at 10 µM, serotonin added to trigger calcium flux; stronger effect = higher value
[14] = tested on: TRPC4 (mouse), co-expressed with 5HT1a in HEK293; experiment: enhancement of serotonin-evoked TRPC4 response – cell-based, second counter screen, HEK293 TRPC4/5HT1a, Fluo-4, counter-screen for TRPC4 potentiator project, confirmation (AID 434979;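 active = signal rise over 3 SD above mean of control wells given weak agonist, in both repeats and first screen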); conditions: Fluo-4 calcium flux, at 10 µM, serotonin added at its EC20 dose; stronger effect = higher value
[15] = nonspecific calcium rise without TRPC4 – cell-based, HEK293 mu-opioid receptor line, counter-screen for TRPC4 activator project, confirmation (AID 449723;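 active = hit in primary screen, with calcium signal over 5 SD above buffer well mean in both duplicates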;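 also: counter screen cells carry the mu-opioid receptor alone and lack TRPC4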); conditions: HEK293 mu-opioid cells, Fluo-4 calcium fluorescence, at 10 µM; stronger effect = higher value
[16] = nonspecific potentiation of DAMGO calcium response – cell-based, HEK293 mu-opioid receptor line, counter-screen for TRPC4 allosteric potentiator project, confirmation (AID 449724;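 active = calcium signal rise more than 3 SD above the low-dose agonist control mean, in both duplicate plates and the primary screen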); conditions: HEK293 mu-opioid receptor cells, Fluo-4 calcium flux, at 10 µM, compound added before EC20 DAMGO stimulus; stronger effect = higher value

Sequence of Short transient receptor potential channel 4 (Mus musculus) (Q9QUQ5 whole entry, looked up): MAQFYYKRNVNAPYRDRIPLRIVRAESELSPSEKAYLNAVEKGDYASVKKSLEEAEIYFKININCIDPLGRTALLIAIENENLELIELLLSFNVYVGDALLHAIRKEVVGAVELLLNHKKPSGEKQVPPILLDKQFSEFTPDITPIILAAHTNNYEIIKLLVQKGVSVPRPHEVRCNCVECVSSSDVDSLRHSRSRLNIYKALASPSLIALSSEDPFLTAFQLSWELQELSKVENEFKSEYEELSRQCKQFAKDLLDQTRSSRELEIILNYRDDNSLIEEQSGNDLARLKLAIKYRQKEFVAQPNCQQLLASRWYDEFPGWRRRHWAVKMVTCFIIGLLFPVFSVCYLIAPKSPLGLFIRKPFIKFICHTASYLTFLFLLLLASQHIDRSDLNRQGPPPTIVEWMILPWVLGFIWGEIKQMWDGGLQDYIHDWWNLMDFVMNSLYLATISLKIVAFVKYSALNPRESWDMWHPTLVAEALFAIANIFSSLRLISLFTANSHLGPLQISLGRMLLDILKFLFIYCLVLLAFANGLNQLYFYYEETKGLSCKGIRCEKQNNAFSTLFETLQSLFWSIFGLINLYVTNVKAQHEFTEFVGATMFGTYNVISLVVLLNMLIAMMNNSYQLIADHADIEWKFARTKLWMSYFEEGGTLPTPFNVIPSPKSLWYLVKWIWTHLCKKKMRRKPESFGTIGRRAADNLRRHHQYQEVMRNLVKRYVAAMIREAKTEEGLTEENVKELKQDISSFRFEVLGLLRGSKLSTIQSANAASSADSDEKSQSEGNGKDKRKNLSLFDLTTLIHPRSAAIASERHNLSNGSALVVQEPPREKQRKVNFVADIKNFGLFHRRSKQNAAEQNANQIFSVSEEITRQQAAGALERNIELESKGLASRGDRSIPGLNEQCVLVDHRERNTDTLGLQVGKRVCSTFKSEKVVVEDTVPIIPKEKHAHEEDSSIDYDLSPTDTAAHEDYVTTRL
Sequence of Short transient receptor potential channel 6 (Mus musculus) (Q61143 whole entry, looked up): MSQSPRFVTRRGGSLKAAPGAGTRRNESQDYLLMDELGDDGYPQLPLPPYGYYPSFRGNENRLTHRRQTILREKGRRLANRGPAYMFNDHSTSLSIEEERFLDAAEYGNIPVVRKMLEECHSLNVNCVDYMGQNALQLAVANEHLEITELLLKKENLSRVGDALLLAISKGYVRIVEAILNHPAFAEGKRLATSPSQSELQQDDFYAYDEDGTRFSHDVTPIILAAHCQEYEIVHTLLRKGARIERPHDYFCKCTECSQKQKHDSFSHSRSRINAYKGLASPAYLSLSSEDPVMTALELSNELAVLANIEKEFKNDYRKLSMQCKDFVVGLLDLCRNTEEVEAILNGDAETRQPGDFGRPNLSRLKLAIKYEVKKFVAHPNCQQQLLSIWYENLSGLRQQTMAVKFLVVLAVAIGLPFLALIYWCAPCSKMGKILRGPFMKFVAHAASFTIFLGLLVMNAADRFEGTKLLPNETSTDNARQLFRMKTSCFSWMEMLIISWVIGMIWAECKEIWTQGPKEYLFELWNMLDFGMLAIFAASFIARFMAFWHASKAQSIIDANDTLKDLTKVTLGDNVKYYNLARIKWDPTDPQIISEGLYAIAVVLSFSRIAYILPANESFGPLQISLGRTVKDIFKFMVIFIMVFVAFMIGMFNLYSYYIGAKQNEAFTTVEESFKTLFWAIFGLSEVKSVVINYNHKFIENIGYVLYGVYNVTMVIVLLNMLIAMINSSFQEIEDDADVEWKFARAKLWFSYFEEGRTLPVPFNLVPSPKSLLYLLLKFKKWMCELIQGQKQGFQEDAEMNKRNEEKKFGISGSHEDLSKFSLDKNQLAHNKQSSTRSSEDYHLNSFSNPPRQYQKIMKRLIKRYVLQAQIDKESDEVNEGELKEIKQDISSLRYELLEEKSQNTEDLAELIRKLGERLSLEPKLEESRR

NCCCNC(=O)c1cc2ccccc2[nH]1
active: activation [1] 220% | activation [12] 6.83%
inactive: outcome [2] | outcome [3] | outcome [4] | outcome [5] | outcome [6] | outcome [7] | outcome [8] | outcome [9] | outcome [10] | outcome [11] | outcome [13] | outcome [14] | outcome [15] | outcome [16]

CCN1/C(=C\c2ccc3cc(C)ccc3[n+]2CC)Sc2cc(C)c(C)cc21
inactive: outcome [2] | outcome [3] | outcome [5] | outcome [6] | outcome [7] | outcome [8] | outcome [9] | outcome [10] | outcome [11] | outcome [13]
active: activation [1] 177% | potentiation [4] 59% | activation [12] 66.7% | potentiation [14] 41.7% | activation [15] 152% | activation [16] 1520%

NC1=NC2(CCN(Cc3ccccc3)CC2)n2c(nc3ccccc32)N1
active: activation [1] 54%
inactive: outcome [2] | outcome [3] | outcome [4] | outcome [5] | outcome [6] | outcome [7] | outcome [8] | outcome [9] | outcome [10] | outcome [11] | outcome [12] | outcome [13] | outcome [14] | outcome [15] | outcome [16]

CCN1CCN(c2ccc(S(=O)(=O)N3CCOCC3)cc2NC(=O)/C=C/c2ccc(OC)cc2OC)CC1
active: activation [1] 112% | activation [12] 6.55%
inactive: outcome [2] | outcome [3] | outcome [4] | outcome [5] | outcome [6] | outcome [7] | outcome [8] | outcome [9] | outcome [10] | outcome [11] | outcome [13] | outcome [14] | outcome [15] | outcome [16]

COc1ccc2c(Cl)c(-c3nnc4n3CCCCC4)sc2c1
inactive: outcome [2] | outcome [3] | outcome [4] | outcome [5] | outcome [6] | outcome [7] | outcome [8] | outcome [9] | outcome [11] | outcome [12] | outcome [13] | outcome [14] | outcome [15] | outcome [16]
active: activation [1] 117% | activation [10] 52%

Cc1cc2nc3s/c(=C/c4ccc(-c5ccccc5C(=O)O)o4)c(=O)n3c2cc1C
active: activation [1] 177% | activation [10] 675% | activation [12] 112% | activation [15] 136%
inactive: outcome [2] | outcome [3] | outcome [4] | outcome [5] | outcome [6] | outcome [7] | outcome [8] | outcome [9] | outcome [11] | outcome [13] | outcome [14] | outcome [16]

Nc1c(C(=O)c2ccccc2)sc2nsc(SCCN3CCCC3)c12
active: activation [1] 89% | activation [10] 410% | activation [12] 93% | activation [15] 84.3%
inactive: outcome [2] | outcome [3] | outcome [4] | outcome [5] | outcome [6] | outcome [7] | outcome [8] | outcome [9] | outcome [11] | outcome [13] | outcome [14] | outcome [16]

CC1CC(C)CN(CCCNC(=O)c2ccc3c(c2)N(Cc2ccccc2)C(=O)c2ccccc2S3=O)C1 (stereo not given)
inactive: outcome [3] | outcome [4] | outcome [5] | outcome [6] | outcome [7] | outcome [8] | outcome [9] | outcome [10] | outcome [11] | outcome [13] | outcome [14] | outcome [15] | outcome [16]
active: activation [1] 106% | activation [2] 54% | activation [12] 23.8%

COc1ccc(-n2nc(C(=O)NCC(=O)NCCCN3CC(C)CC(C)C3)c3ccccc3c2=O)cc1Cl (stereo not given)
inactive: outcome [1] | outcome [2] | outcome [3] | outcome [4] | outcome [5] | outcome [6] | outcome [7] | outcome [8] | outcome [9] | outcome [10] | outcome [11] | outcome [13] | outcome [14] | outcome [15] | outcome [16]
active: activation [12] 12.2%

CC(COc1ccccc1)N1CCC(CO)(CCc2ccccc2)CC1 (stereo not given)
inactive: outcome [1] | outcome [2] | outcome [3] | outcome [4] | outcome [5] | outcome [6] | outcome [7] | outcome [8] | outcome [9] | outcome [11] | outcome [12] | outcome [13] | outcome [14] | outcome [15] | outcome [16]
active: activation [10] 95.5%

Cc1ccccc1NC(=S)NCC(c1cccnc1)N(C)C (stereo not given)
active: activation [1] 112% | activation [2] 111% | activation [10] 32%
inactive: outcome [3] | outcome [4] | outcome [5] | outcome [6] | outcome [7] | outcome [8] | outcome [9] | outcome [11] | outcome [12] | outcome [13] | outcome [14] | outcome [15] | outcome [16]

O=C(N/N=C/c1ccco1)C1COc2ccccc2O1 (stereo not given)
inactive: outcome [2] | outcome [3] | outcome [4] | outcome [5] | outcome [6] | outcome [7] | outcome [8] | outcome [9] | outcome [10] | outcome [11] | outcome [13] | outcome [14] | outcome [15] | outcome [16]
active: activation [1] 80% | activation [12] 27.3%

Cc1ccc(OCC(=O)N(C)CCc2ccccn2)cc1
active: activation [1] 133% | activation [12] 45.5%
inactive: outcome [2] | outcome [3] | outcome [4] | outcome [5] | outcome [6] | outcome [7] | outcome [8] | outcome [9] | outcome [10] | outcome [11] | outcome [13] | outcome [14] | outcome [15] | outcome [16]

CCN(CC)CCCNC(=O)c1cc2c(-c3ccc(Cl)cc3)nn(C)c2s1
inactive: outcome [1] | outcome [2] | outcome [4] | outcome [5] | outcome [6] | outcome [7] | outcome [8] | outcome [9] | outcome [10] | outcome [11] | outcome [13] | outcome [15] | outcome [16]
active: potentiation [3] 13% | activation [12] 12.6% | potentiation [14] 31.3%

COc1ccc(C(CNC(=O)CSc2ccccc2C)N(C)C)cc1 (stereo not given)
inactive: outcome [3] | outcome [4] | outcome [5] | outcome [6] | outcome [7] | outcome [8] | outcome [9] | outcome [11] | outcome [12] | outcome [13] | outcome [14] | outcome [15] | outcome [16]
active: activation [1] 74% | activation [2] 73% | activation [10] 55%

Reference: PubChem BioAssay
